Measured values from ChEMBL document CHEMBL4513216, “Probing the Open Global Health Chemical Diversity Library for Multistage-Active Starting Points for Next-Generation Antimalarials” (ACS Infect Dis, 2020).
Screen size: about 69,000 compounds; about 8,600 (12%) showed an effect of 50% or more. The entries come from a sample that favours strong results as a whole.

These compounds were tested on Plasmodium berghei (assay: Screen against P. berghei liver stage (PbLuc), transformed with Luciferase, at 10uM). Conditions: tested at 10 uM.
Format: functional, HepG2
Compound CSc1nccc(N2CCCC(c3nccn3C(C)C)C2)n1 (stereo unspecified) has an INHIBITION of 27.6%. With CCc1ccc(C2CCCCCN2C(=O)CNC(=O)C2CC2)o1 (stereo unspecified) the INHIBITION was 63.7%. Cc1nn(CCO)c(C)c1CNC1CCCCc2ccccc21 (stereo unspecified) was tested, and the INHIBITION was 17.8%. CC(C)n1cnnc1CN(C)Cc1cnc(-c2ccccn2)nc1 showed an INHIBITION of -36.3%. In the case of COc1ncccc1NC(=O)N(Cc1ccco1)C1CC1, the INHIBITION is reported as -18%. In the case of CCc1noc(CS(=O)(=O)Cc2nc(Cc3ccccc3)no2)n1, the INHIBITION is reported as 25.5%. CCN1CCOC(CNCc2ccccn2)C1 (stereo unspecified) gave an INHIBITION of 33%. In the case of CNC(=O)[C@@H](CC(C)C)N1CCC[C@H]1C(=O)N(C)Cc1ccccc1, the INHIBITION is reported as 25.3%. With Cc1cccc(S(=O)(=O)NC(=O)CCc2cscn2)c1 the INHIBITION was 18.6%. Cc1cccc(CNC(=O)CCc2c(C)nc3cc(O)nn3c2C)n1 showed an INHIBITION of 33.3%. Compound CCn1c(CN2CCC(O)(c3ccc4c(c3)OCO4)CC2)cnc1SC has an INHIBITION of 34.15%. In the case of CCC(=O)Nc1nnc(CCOc2ccccc2OC)s1, the INHIBITION is reported as -23.8%. Compound CCN1CCN(C(C)(C)CNc2nc(C)cc(C3CCC3)n2)CC1 has an INHIBITION of 9.52%. In the case of O=C(c1ccccn1)N1C[C@H]2CC[C@@H](C1)N(C(=O)CCc1ccsc1)C2, the INHIBITION is reported as -16.5%. O[C@H]1COCCN(Cc2cccc(C(F)(F)F)c2)C1 was tested, and the INHIBITION was -4.82%. Work on CC(Oc1cc(Cl)cc(Cl)c1)C(=O)NCCS(N)(=O)=O (stereo unspecified) yielded an INHIBITION of 34.7%. COc1ccc(CN2CCCCC2c2n[nH]cc2-c2cc(C)no2)cc1 (stereo unspecified) gave an INHIBITION of 34.1%. Compound CCNc1cc2c(nn1)CCN(C(=O)c1cc3cc(C)ccc3o1)C2 has an INHIBITION of 68.8%. In the case of Cc1n[nH]cc1CNc1ccc2c(c1)CN(C(=O)OC(C)(C)C)CC2, the INHIBITION is reported as 80.1%. With Cc1nc2cc(C3CCOCC3)nn2c(NCC2COCCO2)c1C (stereo unspecified) the INHIBITION was 32.75%. CC1(C)CC1(C(=O)N1CC(c2cccnc2)C1)c1ccccc1F (stereo unspecified) was tested, and the INHIBITION was 28.7%. Compound CNC(=O)CS(=O)(=O)Cc1coc(-c2cccc(F)c2)n1 has an INHIBITION of -11.3%. Work on Cc1nn(C)c(C)c1OCC(=O)NCC(O)c1ccco1 (stereo unspecified) yielded an INHIBITION of 40.6%. In the case of CNC(=O)[C@@H](C1CC1)N1CCC[C@H]1C(=O)NCC(C)C, the INHIBITION is reported as -19.6%. Work on CCOc1ccc2[nH]c(=O)c(CN3CCC(n4cnnc4)CC3)cc2c1 yielded an INHIBITION of 43.4%. Compound Cc1ccc(NCCCNC(=O)C2CCCN(Cc3ccco3)C2)nc1 (stereo unspecified) has an INHIBITION of 75.1%. O=C(CCc1ccncc1)N1CCCC(N2CCNC2=O)C1 (stereo unspecified) was tested, and the INHIBITION was 37.9%. For COCCn1cc2c(n1)C(CNCc1ccco1)OCC2 (stereo unspecified), the INHIBITION was -11.5%. For COC(=O)C(NC(=O)C1CCC1)c1cc(F)ccc1F (stereo unspecified), the INHIBITION was -19.9%. With Cn1cnc(S(=O)(=O)N2CCCc3cccc(F)c32)c1Cl the INHIBITION was 39.7%. For Cn1ccc(C(=O)N2C[C@H]3CCC[C@@]3(COCc3cccnc3)C2)n1, the INHIBITION was 3.69%. Work on COCC1CN(C(=O)Cc2cccs2)Cc2nnn(C)c21 (stereo unspecified) yielded an INHIBITION of 26.3%. With Cc1cccc2nc(CN3CCC(N4CCN(C)C4=O)CC3)cn12 the INHIBITION was -54.1%. In the case of COc1ccc(C2(C(=O)N3CC(c4cccnc4)C3)CC2(C)C)cc1 (stereo unspecified), the INHIBITION is reported as 55.4%. Compound Cc1cc(CNC(=O)CC2CCN(C(C)C)CC2)n(C)n1 has an INHIBITION of 60.8%. With COc1ncccc1NC(=O)N(CC(C)C)C1CC1 the INHIBITION was -2.19%. With Cc1noc([C@H]2C[C@H]3OCC[C@H]3N(S(C)(=O)=O)C2)n1 the INHIBITION was -31.3%. For Cc1cnn(CC2CCCCN2Cc2c(C)noc2C)c1 (stereo unspecified), the INHIBITION was 26.09%. In the case of COCCN(Cc1ccco1)Cc1nc(-c2ccccc2)no1, the INHIBITION is reported as -10.1%. Work on CN(Cc1cc[nH]n1)C(=O)c1cccc(CCC(C)(C)O)c1 yielded an INHIBITION of 34.1%. In the case of CN1CCN(C(=O)c2nc3c(o2)CN(C(=O)c2cccnc2)C3)CC1, the INHIBITION is reported as 50.1%. With Cc1ccccc1C(=O)NC[C@@H]1CCN(C(=O)c2cscn2)C[C@H]1O the INHIBITION was 63.8%. CCOc1ccc(C(F)(F)F)cc1NC(=O)NCc1noc(C)n1 was tested, and the INHIBITION was -15%. In the case of CC(C)c1n[nH]c(C2CN(C(=O)Cn3ccccc3=O)CCO2)n1 (stereo unspecified), the INHIBITION is reported as 62.1%. In the case of O=C(NCC1CCOCC1)c1cc(-c2cccnc2)c2cnccc2n1, the INHIBITION is reported as -4.87%. For N#Cc1ccc(C(=O)O)nc1C=Cc1cccc(Cl)c1, the INHIBITION was 10.2%. Compound CCCn1cc(NC(=O)NCC2CCS(=O)(=O)C2)nn1 (stereo unspecified) has an INHIBITION of 16.6%. Work on Cc1cc(Cc2ccc(S(=O)(=O)N3CCCC3)cc2)c(=O)[nH]n1 yielded an INHIBITION of 20.9%. With Cc1ccc2c(c1)c(CNC(=O)C1CC(=O)N(C3CCCC3)C1)nn2C (stereo unspecified) the INHIBITION was 38.5%. CCC(Nc1cccc(Oc2ccc(C#N)cc2)c1)C(N)=O (stereo unspecified) showed an INHIBITION of 29.6%. Compound CCN1CC(C(=O)N(C)Cc2cc3cc(F)ccc3[nH]2)CC1=O (stereo unspecified) has an INHIBITION of -14.1%. For O=C(CNC(=O)c1ccoc1)NCCOc1ccc2c(c1)CCC2, the INHIBITION was -112%. CC(C)COCc1cncc2c1CCN(Cc1cnn(C)c1)C2 showed an INHIBITION of 71.8%. Compound CC(C)Cc1cc(NC(=O)c2ccccc2)n(C)n1 has an INHIBITION of 10%. Work on CCC(=O)Nc1cccc(OCC(=O)N[C@@H]2C[C@@H]3CC[C@H]2C3)c1 yielded an INHIBITION of -23.4%. In the case of CCOCCOC(C)C(=O)Nc1nccn1Cc1ccccc1 (stereo unspecified), the INHIBITION is reported as 89.6%. In the case of CCc1n[nH]c(C2CN(C(=O)c3cnn(CC)c3)CCO2)n1 (stereo unspecified), the INHIBITION is reported as -8.11%. With COC(=O)c1sccc1CN1CCN(C(=O)c2ccc(C)o2)CC1 the INHIBITION was 30.9%. CCOc1nc2cnccc2n(CC(=O)Nc2ccccc2OC)c1=O showed an INHIBITION of -1.45%. In the case of Cc1nc2c(c(=O)[nH]1)CN(C(=O)CCC1CCCN(C)C1)C2 (stereo unspecified), the INHIBITION is reported as 48.2%. In the case of COc1ccccc1OCCNC(=O)N1CCC(n2cncn2)CC1, the INHIBITION is reported as 3.15%. Work on CC(=O)N1CCc2nc(C3CCN(c4ncccn4)C3)ncc2C1 (stereo unspecified) yielded an INHIBITION of -0.902%. In the case of COc1ccc(NS(=O)(=O)c2cnc(NC(C)=O)s2)cc1, the INHIBITION is reported as 50.7%. Work on CC(C(=O)NCc1ccnc(N2CCN(C)CC2)c1)S(C)(=O)=O (stereo unspecified) yielded an INHIBITION of 23.333%. Work on COCC1c2nnn(C)c2CCN1C(=O)CCc1cccc(OC)c1 (stereo unspecified) yielded an INHIBITION of 52.1%. Work on CC(O)CNc1ccc(C#N)cc1C(F)(F)F (stereo unspecified) yielded an INHIBITION of 50.8%. Cc1cccc(CN2CCc3ncnc(-c4ccsc4)c3CC2)n1 was tested, and the INHIBITION was 53.2%. For CN(Cc1ccccc1F)C(=O)c1cc(Cl)c[nH]1, the INHIBITION was 15.4%. With CCN(CC1CCOC1)C(=O)c1cc(Cl)c2c(c1)OCO2 (stereo unspecified) the INHIBITION was 56.6%. For COCCC1(C(=O)O)CCCN(C(=O)c2cc(F)ccc2OC)C1 (stereo unspecified), the INHIBITION was 79.7%. Work on Cc1ccc(CN2CC[C@@]3(O)CCN(S(=O)(=O)N(C)C)C[C@H]3C2)cc1C yielded an INHIBITION of -4.95%. With Cc1ccc(CN(CC(=O)N2CCOC(C)C2)C2CC2)cc1 (stereo unspecified) the INHIBITION was -59.4%. With COCC(=O)NCc1ccc(-c2ncncc2C(=O)N(C)C)cc1 the INHIBITION was 26.15%. Compound O=C(O)c1c[nH]c2cc(NS(=O)(=O)c3ccc(Cl)cc3F)ccc12 has an INHIBITION of -2.19%. For Cc1cn(CC(=O)Nc2cc(C(C)C)nn2C)cn1, the INHIBITION was -0.273%. Cc1ccc(CN2CCn3c(CN4CCN(C)CC4)cnc3C2C)s1 (stereo unspecified) was tested, and the INHIBITION was 24.3%. Cc1ccc(-c2nc(CC(=O)NCC3CCCOC3)cs2)o1 (stereo unspecified) gave an INHIBITION of 44.3%. Work on O=c1[nH]nc2nc(N3CCCC3)ccn12 yielded an INHIBITION of 19.8%. Compound O=C1CC[C@@H]2[C@@H](CCN2C(=O)c2ccsc2)N1Cc1ccncc1 has an INHIBITION of 63.7%. CC(Cc1cncs1)Nc1ncnc2cccc(F)c12 (stereo unspecified) was tested, and the INHIBITION was 66.9%. OC(CN1CCOCC1)CN1CCc2c(ncn2C2CC2)C1 (stereo unspecified) gave an INHIBITION of 13.5%. Work on O=C(NC1CCCN(CCCc2ccccc2)C1)c1ccc(Cl)s1 (stereo unspecified) yielded an INHIBITION of 35.1%. With Cc1cc(C)n(Cc2cc(C(=O)N3CCCC3c3ccccn3)n[nH]2)n1 (stereo unspecified) the INHIBITION was 39.7%. Compound Cc1cnn(CC2CN(Cc3nc(-c4ccsc4)no3)CCO2)c1 (stereo unspecified) has an INHIBITION of 49.75%. Work on COc1nccnc1-c1cc(NC2CCNCC2)nc2[nH]ccc12 yielded an INHIBITION of -2.69%. In the case of Cc1cncc(C2CCCN(C(=O)c3scnc3C)C2)n1 (stereo unspecified), the INHIBITION is reported as 51.7%. Work on Fc1ccccc1OCCN1CCCCC1Cn1cncn1 (stereo unspecified) yielded an INHIBITION of -29.1%. CS(=O)(=O)N[C@@H]1COC[C@@H]2CN(Cc3ccco3)C[C@@H]21 was tested, and the INHIBITION was 18.4%. Cc1cnc(N2CCO[C@@H]3CC(COCc4cccnc4)C[C@H]32)nc1 (stereo partly specified) gave an INHIBITION of 45.4%. With CC(C)NC(=O)N1CCC2(CC(=O)N(c3cccc(F)c3)C2)C1 (stereo unspecified) the INHIBITION was 7.65%. CSc1ccccc1C(=O)Nc1ccc(OC2CCN(C)CC2)cc1 was tested, and the INHIBITION was 11.8%. Work on CCCn1cc(-c2cc(C(=O)N(C)C)c3ccc(C)cc3n2)cn1 yielded an INHIBITION of 8.845%. CCOc1ccc(CN2CCN(C(=O)c3ccc(C)n3C)CC2)cc1 gave an INHIBITION of 74.8%. Compound Cc1ncc(CNC(=O)CCc2c(C)noc2C)c(C2CCCN2C)n1 (stereo unspecified) has an INHIBITION of 4.08%. CCc1noc(-c2cccc(NC(=O)C(C)(C)C)c2)n1 was tested, and the INHIBITION was 32.5%. CCOCc1nn(C)c2c1CN(CCO)CC2 showed an INHIBITION of 27.6%. Compound CC(C)NC(=O)[C@H]1CCS(=O)(=O)[C@@H]2CN(c3ncccn3)C[C@H]12 has an INHIBITION of 0.164%. O=C1CC(c2ccccc2)C2(CCN(C(=O)c3ccncc3F)CC2)N1 (stereo unspecified) gave an INHIBITION of 32.2%. CN(Cc1cccc(-n2cccn2)c1)C(=O)c1cccc(N(C)C)c1 was tested, and the INHIBITION was 22.1%. Work on CC(=O)N1CCO[C@@H]2CN(C(=O)c3ccccc3)CC[C@@H]2C1 yielded an INHIBITION of 12.1%. CN(C)C(=O)N1C[C@H]2CC[C@@H](C1)N(Cc1nnc(-c3ccco3)o1)C2 gave an INHIBITION of 11.6%. CC(C)c1cc(O)nc(C2CCCN2C(=O)C(C)(C)C)n1 (stereo unspecified) was tested, and the INHIBITION was 23.2%. In the case of COc1ccccc1CN1C[C@@H](F)[C@@H](OCc2nc3cnccc3[nH]2)C1, the INHIBITION is reported as -25.2%. For NC(=O)CSc1nnc2n1N=CN(c1ccccc1F)C2, the INHIBITION was -14.9%. Cn1cccc1C(=O)N1CCCC1c1ccc(CN2CCOCC2)cn1 (stereo unspecified) showed an INHIBITION of 13.7375%. CC[C@H]1CN(C(=O)c2ccc(-n3cnnc3)nc2)CC[C@@]1(C)O gave an INHIBITION of 53.8%.
